Laboratory results published in PubChem BioAssay (NCI).
Compounds without any hit were thinned out: in the full panel of roughly 79,000, 15% have a hit. Active and inactive are the calls of the source. Rule as the data show it: active = growth inhibition above about 70%; inactive = the rest.

Key:
[1] = NCI Yeast Anticancer Drug Screen. Data for the wt1 strain (AID 149);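 also: 0% = growth of vehicle-treated wt1 cultures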; settings: S. cerevisiae wt1 strain (SPY 50644) growth inhibition, stronger effect = higher value
Procedure, shortened: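 wt1 strain grown with compound or vehicle; inhibition taken from the growth difference.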

[2] = NCI Yeast Anticancer Drug Screen. Data for the rad50EPP+ strain (AID 151);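 also: 0% = growth of vehicle-treated control cultures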; settings: S. cerevisiae rad50 mutant strain, stronger effect = higher value
Procedure, shortened: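 Strain rad50EPP+; compound exposure; % growth inhibition vs vehicle.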

[3] = NCI Yeast Anticancer Drug Screen. Data for the mgt1 strain (AID 153); settings: S. cerevisiae mgt1 mutant growth inhibition, stronger effect = higher value
Procedure, shortened: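 Read-out: yeast growth inhibition vs vehicle control. Strain mgt1, drawn from a panel altered in DNA damage repair or cell cycle control.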

[4] = NCI Yeast Anticancer Drug Screen. Data for the rad50 strain (AID 155);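 also: 0% = growth of vehicle-only cultures of the same strain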; settings: S. cerevisiae rad50 strain growth inhibition, stronger effect = higher value
Procedure, shortened: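 DNA repair mutant yeast, compound exposure, growth read-out; inhibition is taken relative to vehicle.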

[5] = NCI Yeast Anticancer Drug Screen. Data for the mec2-1 strain (AID 157); settings: S. cerevisiae mec2-1 strain, stronger effect = higher value
Procedure, shortened: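 Cells of the genetically defined mec2-1 yeast strain are incubated with test compound. Inhibition of growth is calculated against vehicle-treated controls.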

[6] = NCI Yeast Anticancer Drug Screen. Data for the rad14 strain (AID 159);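 also: 0% = growth of vehicle-treated control cultures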; settings: S. cerevisiae rad14 strain growth inhibition, stronger effect = higher value
Procedure, shortened: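 DNA repair-defective yeast, compound-exposed; % growth inhibition derived by comparison with vehicle-treated controls.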

[7] = NCI Yeast Anticancer Drug Screen. Data for the sgs1 mgt1 strain (AID 161);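 also: 0% = growth of cultures given vehicle only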; settings: S. cerevisiae sgs1 mgt1 strain, stronger effect = higher value
Procedure, shortened: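 Genetically altered yeast, compound exposure, growth inhibition relative to vehicle.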

[8] = NCI Yeast Anticancer Drug Screen. Data for the CLN2oe strain (AID 163);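 also: 0% = growth of vehicle-only control cultures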; settings: S. cerevisiae CLN2oe strain, stronger effect = higher value
Procedure, shortened: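 Strain altered in cell-cycle control, incubated with compound; growth compared to solvent-treated controls.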

[9] = NCI Yeast Anticancer Drug Screen. Data for the cln2 rad14 strain (AID 165);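 also: 0% = growth equal to vehicle treated cultures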; settings: S. cerevisiae cln2 rad14 strain, stronger effect = higher value
Procedure, shortened: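 The screen exposed genetically defined yeast (cln2 rad14) to test compounds and scored growth inhibition relative to vehicle-treated controls.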

[10] = NCI Yeast Anticancer Drug Screen. Data for the bub3 strain (AID 167); settings: S. cerevisiae bub3 mutant strain, stronger effect = higher value
Procedure, shortened: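 In this screen, a yeast mutant lacking normal mitotic checkpoint function is challenged with compound. Relative growth versus vehicle gives the inhibition value.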

[11] = NCI Yeast Anticancer Drug Screen. Data for the wt2 strain (AID 169);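 also: 0% = growth of vehicle-treated yeast cultures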; settings: S. cerevisiae wt2 strain growth inhibition, stronger effect = higher value
Procedure, shortened: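 Steps: yeast strain treated with compound; growth recorded; inhibition calculated relative to cultures given vehicle alone.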

[12] = NCI Yeast Anticancer Drug Screen. Data for the sgs1 strain (AID 173);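 also: 0% = growth of vehicle-only control cultures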; settings: S. cerevisiae sgs1 mutant, stronger effect = higher value
Procedure, shortened: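 Inhibition of yeast growth served as the measure. The mutant strain was treated with each compound, and growth was normalised to cultures receiving vehicle alone.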

[13] = NCI Yeast Anticancer Drug Screen. Data for the mlh1 rad18 strain (AID 175); settings: S. cerevisiae mlh1 rad18 strain growth inhibition, stronger effect = higher value
Procedure, shortened: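 Compound-treated yeast growth, normalised to vehicle controls. Strain bears defined DNA repair mutations.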

[14] = NCI Yeast Anticancer Drug Screen. Data for the rad18 strain (AID 177); settings: S. cerevisiae rad18 mutant growth inhibition, stronger effect = higher value
Procedure, shortened: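 Inhibition values reflect reduced yeast growth compared with vehicle-treated controls, using a strain engineered with a DNA damage repair defect.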

[15] = at 5.0 µM (retest, dose inferred, filed as 0.5)
[16] = at 50.0 µM (retest, dose inferred, filed as 5.0)

Measured: growth inhibition

COC(=O)C(Cc1c[nH]c2ccccc12)N1CN(C)c2ccccc2C1=O (stereo not drawn)
active: [3]; at 100.0 µM 99% | [4]; at 100.0 µM 99% | [5]; at 100.0 µM 99% | [6]; at 100.0 µM 99% | [7]; at 50.0 µM 97.8% | [8]; at 100.0 µM 99% | [9]; at 50.0 µM 70.5% | [10]; at 100.0 µM 99% | [11]; at 100.0 µM 99% | [12]; at 100.0 µM 99% | [13]; [16] 75% | [13]; at 50.0 µM 95.8% | [14]; at 100.0 µM 99%
inactive: [1]; at 1.2 µM 7% | [1]; at 3.7 µM -3% | [1]; at 11.0 µM -4% | [1]; at 33.0 µM -4% | [1]; at 100.0 µM 60% | [2]; at 1.2 µM 9% | [2]; at 3.7 µM 0% | [2]; at 11.0 µM -3% | [2]; at 33.0 µM 1% | [2]; at 100.0 µM 16% | [3]; at 1.2 µM 49% | [3]; at 3.7 µM -1% | [3]; at 11.0 µM -1% | [3]; at 33.0 µM 5% | [4]; at 1.2 µM 7% | [4]; at 3.7 µM 2% | [4]; [15] 11% | [4]; at 11.0 µM 6% | [4]; at 33.0 µM 2% | [4]; [16] 37% | [4]; at 50.0 µM 57.9% | [5]; at 1.2 µM 5% | [5]; at 3.7 µM -1% | [5]; [15] -17% | [5]; at 11.0 µM -2% | [5]; at 33.0 µM 5% | [5]; [16] 11% | [5]; at 50.0 µM 50.5% | [6]; at 1.2 µM 6% | [6]; at 3.7 µM -9% | [6]; at 11.0 µM -5% | [6]; at 33.0 µM -13% | [7]; [15] -2% | [7]; [16] 60% | [8]; at 1.2 µM 4% | [8]; at 3.7 µM 1% | [8]; at 11.0 µM 3% | [8]; at 33.0 µM 7% | [9]; [15] -4% | [9]; [16] 54% | [10]; at 1.2 µM -6% | [10]; at 3.7 µM -1% | [10]; [15] 13% | [10]; at 11.0 µM 11% | [10]; at 33.0 µM 0% | [10]; [16] 44% | [10]; at 50.0 µM 40.4% | [11]; at 1.2 µM 8% | [11]; at 3.7 µM -2% | [11]; at 11.0 µM -4% | [11]; at 33.0 µM 0% | [12]; at 1.2 µM 3% | [12]; at 3.7 µM 2% | [12]; at 11.0 µM 1% | [12]; at 33.0 µM 8% | [13]; [15] -9% | [14]; at 1.2 µM -8% | [14]; at 3.7 µM -3% | [14]; at 11.0 µM 3% | [14]; at 33.0 µM 18%
